Among the data in PubChem BioAssay AID504411 (The Scripps Research Institute Molecular Screening Center, 2011) are inhibition values, retold here.

Screen size: about 340,000 compounds; about 200 (0.059%) were called active. This is one part of a sample in which actives are shown more often than they occur. Unmarked numbers belong to inactive results. Cut-off read from the data, not from the text of the source: active = inhibition above about 34%; inactive = the rest.

For this test, the target named is Diacylglycerol lipase-beta (Homo sapiens) (UniProt Q8NCG7). As to the kind of experiment: DAGLB lipase inhibitors, primary screen, biochemical, fluorescence, HTS (AID 504411).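 Note: 0% = enzyme with vehicle and 100% = wells lacking enzyme.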 Particulars: HEK293T DAGLB membrane lysate, EnzChek fluorogenic substrate; at 5.17 µM; stronger effect = higher value.
Sequence of Diacylglycerol lipase-beta (Homo sapiens) (Q8NCG7 whole entry, looked up): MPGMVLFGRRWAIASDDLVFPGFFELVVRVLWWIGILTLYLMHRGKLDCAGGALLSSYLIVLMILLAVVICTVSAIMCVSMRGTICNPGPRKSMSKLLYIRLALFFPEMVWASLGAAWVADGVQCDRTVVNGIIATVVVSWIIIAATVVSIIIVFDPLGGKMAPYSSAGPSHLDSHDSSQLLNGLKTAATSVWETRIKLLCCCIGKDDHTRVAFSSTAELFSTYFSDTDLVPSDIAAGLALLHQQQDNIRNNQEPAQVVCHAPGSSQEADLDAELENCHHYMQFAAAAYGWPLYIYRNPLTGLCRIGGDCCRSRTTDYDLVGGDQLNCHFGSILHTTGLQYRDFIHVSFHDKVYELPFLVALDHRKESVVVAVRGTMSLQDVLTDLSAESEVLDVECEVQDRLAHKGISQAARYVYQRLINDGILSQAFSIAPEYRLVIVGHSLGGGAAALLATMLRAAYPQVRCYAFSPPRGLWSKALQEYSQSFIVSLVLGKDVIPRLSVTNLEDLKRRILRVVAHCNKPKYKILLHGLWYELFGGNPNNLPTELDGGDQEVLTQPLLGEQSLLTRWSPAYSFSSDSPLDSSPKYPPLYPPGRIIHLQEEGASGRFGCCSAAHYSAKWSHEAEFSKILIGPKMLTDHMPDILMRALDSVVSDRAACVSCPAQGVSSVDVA
On to `COc1cccc(/C=N/Nc2ccc(S(=O)(=O)Nc3ccccc3C(=O)O)cc2[N+](=O)[O-])c1O`, for which the inhibition is 39.5% (active).
Consider `CS(=O)(=O)N1CCCC(C(=O)Nc2ccccc2C(F)(F)F)C1` (stereo not given), for which the inhibition was -1.81%.
Turning to `COc1ccc(NC(=O)C[C@H]2C(=O)N(CCc3ccccc3)C[C@@H]2C)cc1`, the inhibition is -3.33%.
As to `CC(=O)Nc1ccc(/C(C)=N/NC(=O)CN(c2ccccc2Br)S(C)(=O)=O)cc1`, the inhibition is 1.17%.
To `O=C(NCCCN1CCOCC1)c1cnn2c(-c3ccccc3)cc(-c3ccccc3)nc12` belongs 1.48%; to `CN(C)c1ccc(NC(=O)CN2C3CCCC2CC(NC(=O)c2ccccc2)C3)cc1` (stereo not given), 0.94%; to `O=C(O)c1ccccc1-c1ccccc1C(=O)Nc1ccccc1Br`, 0.09%.
`Cc1cccc2[nH]c(CN(C)C(=O)C3CCC(=O)N(CCc4ccccc4)C3)nc12` (stereo not given): the inhibition was 1.57%.
In the case of `CCOc1nnc(C)c2c(C)n(-c3cccc(Cl)c3)nc12`, the inhibition is -5.36%.
For the compound `CCC(=O)Nc1ccc(S(=O)(=O)NCC2CCCO2)cc1` (stereo not given), the inhibition is 0.13%.
Take `CSC1=N/C(=C\C=C\c2cccs2)C(=O)S1`: the inhibition is 6.62%.
With `Cc1ccc(S(=O)(=O)/N=C2\C=C(NS(=O)(=O)c3ccc(C)cc3)C(=O)c3ccccc32)cc1`, the inhibition was 38.9% (active).
The same measure for `Cc1ccc(CC(=O)N(C)CC(=O)N(CC(C)C)c2c(N)n(CC(C)C)c(=O)[nH]c2=O)cc1C`: 1.88%; for `CCOC(=O)c1sc(/N=C/Nc2nc(C)c(C(=O)OCC)s2)nc1C`: -0.89%.
With `CCOCCCNC(=O)c1cc2c(=O)n3ccccc3nc2s1`, the inhibition is 1.17%.
As for `O=C(CN1CCC(NC(=O)C2CC2)CC1)Nc1ccccc1[N+](=O)[O-]`, the inhibition is 1.28%.
For the compound `O=c1[nH]c2c(c(=O)n1-c1ccccc1)CCO2`, the inhibition is 0.85%.
For `O=C(CCc1ccc(O)cc1)NN=Cc1cc(Br)ccc1O`, the inhibition was 3.63%.
`O=C(c1cccs1)N1CCCC(c2nc(-c3ccc(F)cc3)no2)C1` (stereo not given): the inhibition is -7.27%.
For `COc1ccc(-c2cc(C(F)(F)F)nc(S(C)(=O)=O)n2)cc1OC`, the inhibition is -5.4%.
The same measure for `CC(=O)Nc1ccc(N2C(=O)C3C4CC(=O)C(c5ccccc54)C3C2=O)cc1` (stereo not given): 2.73%.
Regarding `CC(=O)c1ccc(S(=O)(=O)N2CCC(Oc3ccc(-n4cnnn4)cc3)CC2)cc1`, the inhibition is -1.2%.
On to `Cc1ccc(/C=N/NC(=O)C(NC(=O)c2ccccc2)c2n[nH]c(=O)c3ccccc23)cc1` (stereo not given), for which the inhibition was 34.8% (active).
To `CCc1c(C)sc(NC(=O)OC)c1C(=O)N1CCOCC1` belongs -2.33%; to `COc1ccc(C2=NS(=O)(=O)N(C)C(C(=O)NC(C)c3ccccc3)=C2)cc1` (stereo not given), -1.27%.
